Measured values taken from publication PMC4336329 (PLoS ONE, 2015).
Screen size: about 310,000 compounds; about 14,000 (4.5%) showed an effect of 50% or more. Effects have a minus sign here. The full list was thinned out, with strong results kept by preference.

What follows are compounds tested against human ether-à-go-go-related gene (hERG) potassium channel (human, UniProt Q12809) (assay: primary screen, population patch clamp on CHO cells stably expressing hERG; higher = less effect of the substance).
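Further: peak tail current of the secondary pulse compared with the same well before compound.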

Chain of human ether-à-go-go-related gene (hERG) potassium channel (Q12809 whole entry, looked up): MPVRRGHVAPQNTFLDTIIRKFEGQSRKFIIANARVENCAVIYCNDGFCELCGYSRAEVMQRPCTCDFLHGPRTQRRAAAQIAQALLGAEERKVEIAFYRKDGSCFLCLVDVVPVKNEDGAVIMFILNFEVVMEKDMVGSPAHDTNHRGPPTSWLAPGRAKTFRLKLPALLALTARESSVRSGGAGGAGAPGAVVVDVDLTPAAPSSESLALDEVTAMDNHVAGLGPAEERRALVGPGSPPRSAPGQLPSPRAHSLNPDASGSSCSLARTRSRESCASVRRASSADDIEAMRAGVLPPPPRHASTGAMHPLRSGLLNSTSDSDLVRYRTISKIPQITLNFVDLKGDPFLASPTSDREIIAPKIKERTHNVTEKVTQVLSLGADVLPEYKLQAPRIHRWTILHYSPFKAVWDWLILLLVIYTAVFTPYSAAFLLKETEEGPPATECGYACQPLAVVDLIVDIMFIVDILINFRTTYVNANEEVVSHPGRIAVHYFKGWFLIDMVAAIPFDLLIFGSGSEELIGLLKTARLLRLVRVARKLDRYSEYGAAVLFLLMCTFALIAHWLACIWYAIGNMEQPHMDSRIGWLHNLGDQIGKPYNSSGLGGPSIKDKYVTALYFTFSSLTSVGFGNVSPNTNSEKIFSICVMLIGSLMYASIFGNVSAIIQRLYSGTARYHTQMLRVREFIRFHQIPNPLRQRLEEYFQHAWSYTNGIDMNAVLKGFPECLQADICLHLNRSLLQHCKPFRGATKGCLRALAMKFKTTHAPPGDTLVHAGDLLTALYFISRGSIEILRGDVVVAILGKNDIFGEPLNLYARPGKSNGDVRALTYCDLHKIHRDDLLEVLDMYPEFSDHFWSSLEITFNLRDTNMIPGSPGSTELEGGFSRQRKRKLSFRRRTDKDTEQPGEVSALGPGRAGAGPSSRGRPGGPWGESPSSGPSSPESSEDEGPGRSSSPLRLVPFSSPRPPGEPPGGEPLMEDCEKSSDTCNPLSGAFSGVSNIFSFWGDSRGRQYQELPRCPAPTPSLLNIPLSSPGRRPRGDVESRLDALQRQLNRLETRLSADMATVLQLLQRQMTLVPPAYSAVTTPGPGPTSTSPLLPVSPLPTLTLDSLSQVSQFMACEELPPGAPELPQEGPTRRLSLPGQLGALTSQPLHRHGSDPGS

SMILES | hERG current change (%, negative = inhibition) at 10uM [%]
O=c1c2ccccc2nc2n1C(CSc1ccc(F)cc1)CS2 (centres unmarked) | -33.3
Fc1ccccc1NC(=S)N(CCN1CCCCC1)Cc1ccco1 | -51.2
CCCCCC(=O)Nc1ccc(N2CCN(C(=O)CCC)CC2)cc1 | -32.8
CC12CCC(C(=O)O)(c3nc4cc([N+](=O)[O-])ccc4nc31)C2(C)C (centres unmarked) | -1.75
CC(C)N1CCN(Cc2cccc3c2OCO3)CC1CCO (centres unmarked) | -0.928
CCOC(=O)C1=C(CN2CCN(C(=O)c3ccco3)CC2)NC(=O)NC1c1ccc(F)cc1 (centres unmarked) | -62.9
COC(=O)Nc1ccc(S(=O)(=O)NCCCCCC(=O)O)cc1 | -1.56
Cc1ccc(-c2nc(CS(=O)CC(=O)NC3CC3)c(C)o2)cc1 (centres unmarked) | 6.39
Cn1c(CNC(=O)CNC(=O)Cc2ccc(Cl)cc2)cc(=O)n(C)c1=O | 18.9
Cl.O=C1C2C3C=CC(C4CC34)C2C(=O)N1CCCCN1CCN(c2ccc(F)cc2)CC1 (centres unmarked) | -69.3
CCOc1ccc(NC(=S)N(CCOC)C2CCN(C(C)C)CC2)cc1 | -29
Cc1cccc(C(=O)NCCN(C)C)c1.Cl | 8.43
O=C(Nc1ccc(S(=O)(=O)N2CCOCC2)cc1)c1ccccc1F | 6.32
Cc1ccc(S(=O)(=O)NCC(c2cccnc2)N2CCN(Cc3ccccc3)CC2)cc1 (centres unmarked) | -73.1
CCc1ccc(NC(=O)C2CCN(C(=O)[C@@H]3Cc4ccccc4CN3)CC2)cc1 | -59.5
COc1cccc(-c2csc(N3CCN(Cc4ccccc4)CC3)n2)c1 | 0.166
CCN(CC)c1ccc(NC(=O)CN2CCN(c3ccccn3)CC2)cc1 | -2.86
COc1ccc(/C=C(/NC(=O)c2ccccc2)C(=O)N2CCC(C)CC2)cc1 | -38.4
CCOC(=O)c1c(-c2ccc(OC)cc2)oc2cc(Br)c(O)cc12 | 10.4
O=C(CNC(=O)N1CC(=O)Nc2ccccc21)NCc1cccc(Cl)c1 | 12.8
COc1ccc(CN2CCN(Cc3ccon3)CC2CCO)c(C)c1C (centres unmarked) | -37.3
CCOC(=O)c1nn(-c2ccc(C)cc2)c2nc(Nc3ccccc3)cc(=O)n12 | 21.9
CC1(C)CC(CC(=O)NC(=S)Nc2ccc([N+](=O)[O-])cc2)C(=O)O1 (centres unmarked) | -21.2
COc1ccccc1NC(=O)c1cc(C(=O)O)ccc1C(=O)O | 20.4
CCOc1ccc2nc(Cl)c(C3CC(c4ccco4)=NN3S(C)(=O)=O)cc2c1 (centres unmarked) | -41.1

SMILES | hERG current change (%, negative = inhibition) at 10uM [%]
C/C(=N\Nc1nc(N2CCOCC2)nc(N2CCOCC2)n1)c1cccc([N+](=O)[O-])c1 | -4.76
O=C(c1ccc(F)cc1)N1CCN(c2ccc(N3CCOCC3)nn2)CC1 | -12
COc1ccccc1C(=O)Nc1cc2c(cc1C(=O)O)OCCCO2 | -2.13
O=C(NCCCl)Nc1cc([N+](=O)[O-])ccc1Cl | 16.9
Cc1ccc(-n2nnnc2SC(C)C(=O)Nc2ccc(Cl)cn2)cc1 (centres unmarked) | -22.1
Cc1ccc(C)c(S(=O)(=O)C(C#N)c2nc3ccccc3nc2N2CC(C)OC(C)C2)c1 (centres unmarked) | 4.01
Cc1cc(-c2nn(-c3ccccc3F)cc2CNCCc2cnc[nH]2)c(C)s1 | -53.6
CCOC(=O)[C@H]1[C@H]2COc3ccc(OC)cc3[C@@H]2N2C(=O)CN(Cc3ccc(F)cc3)C(=O)[C@@]12C | -26.5
Cn1cc(CN2CCCC(CO)(Cc3ccccc3)C2)cn1 (centres unmarked) | 4.27
CCC(Oc1ccccc1)C(=O)NCCOC (centres unmarked) | -8.48
Cc1ccccc1C(=O)NC1CCN(Cc2nnnn2C2CCCC2)CC1 | 3.85
CCC(C)N(CCNC(=O)c1ccc2c(c1)NC(=O)c1ccccc1S2)C1CCCCC1 (centres unmarked) | -66.4
CN(CC(=O)Nc1ccc(Cl)c(Cl)c1)C1CCCCC1.O=C(O)C(=O)O | -7.28
CC(C)NC(=O)c1cc(-c2ccco2)nn1-c1ccc(Cl)cc1 | -27.4
N#C/C(=C\c1ccc(N2CCOCC2)o1)C(=O)NCC1CCCO1 (centres unmarked) | -0.262
CN1C(C(=O)NCc2ccco2)CC2Cn3c(nc4cc5ccccc5cc43)C21 (centres unmarked) | -38.6
Cc1c(CC(=O)N2C[C@H]3C[C@@H](C2)c2cccc(=O)n2C3)c(=O)oc2cc3occ(C(C)(C)C)c3cc12 | -73.4
COc1ccc(Nc2ccc(C(N)=O)cc2[N+](=O)[O-])cc1 | 7.18
O=C(CO/N=C/c1ccc(Cl)cc1Cl)NNC(=O)c1ccc(Cl)cc1Cl | 3.17
O=C(c1ccco1)N1CCN(C(c2ccc(F)cc2)c2nnnn2CC2CCCO2)CC1 (centres unmarked) | -13.7
COc1ccc(C(=O)C2CCCN(Cc3ccc4nonc4c3)C2)cc1OC (centres unmarked) | -67.4
Oc1ccc(N2CCN(Cc3ccc(OCCCN4CCCCC4)cc3)CC2)cc1 | 5.11
C/C(=N/NC(=O)CNC(=O)C1COc2ccccc2O1)c1ccc([N+](=O)[O-])cc1 (centres unmarked) | -64.7
N#Cc1ccccc1OCC(=O)N(Cc1nnc(-c2ccccc2Cl)o1)C1CC1 | -48.7
CCC1(C)Cc2ccccc2-c2nc(NCCO)n(-c3ccc(C)cc3)c(=O)c21 (centres unmarked) | -25.1

SMILES | hERG current change (%, negative = inhibition) at 10uM [%]
COc1cc(OC)c(C#N)c(S(=O)(=O)Cc2ccccc2)c1 | -3.9
CCOc1ccc(OCCCC(=O)Nc2nc3ccccc3[nH]2)cc1 | 12
CCN(C(=O)COC(=O)c1cccnc1Nc1cccc(C(F)(F)F)c1)C1CCS(=O)(=O)C1 (centres unmarked) | -51
CC(=O)Nc1cc(NC(=O)C2C3C=CC(C3)C2C(=O)O)ccc1Cl (centres unmarked) | 14.5
CC1C2CC(C(CN(C)C)/C2=N/O)C1(C)C (centres unmarked) | -9.04
CCN(CC)S(=O)(=O)c1cc(C(=O)Nc2cc(C)[nH]n2)ccc1Cl | -10.3
O=C(c1ccc(Cl)cc1)c1ccc(OCC(O)CN2CCOCC2)cc1 (centres unmarked) | -19.7
O=C(NCc1cccc(Cl)c1)c1ccc(CS(=O)Cc2ccccc2Cl)o1 (centres unmarked) | -3.52
COc1ccc(CCNC(=O)COC(=O)COc2ccc(Cl)cc2)cc1OC | 7.05
Cc1ccc(NC(=O)c2ccccc2NS(=O)(=O)c2ccc(F)cc2)cc1S(=O)(=O)N1CCCCC1 | 3.17
CCCCc1cc(=O)oc2c(C)c(OCC(=O)N3C[C@H]4C[C@@H](C3)c3cccc(=O)n3C4)ccc12 | -60
Cc1cccn2c(=O)c3cc(C(=O)NCCN4CCOCC4)c(=N)n(CCc4ccccc4)c3nc12 | -75
CCOc1ccc(CN2CCC(n3nccc3NC(=O)c3ccccc3OC)CC2)cc1 | -82.8
CSc1ccc(CN(C)C(=O)c2cc3ccccc3o2)cc1 | 21.2
Cc1ccc(S(=O)(=O)N2CCOCC2)cc1NC(=O)COC(=O)Cc1cccs1 | -62.8
Cc1cc(C)cc(OCC(=O)NNC(=O)c2cc(C)[nH]n2)c1 | 13.9
Cn1c(NC(=O)C[n+]2cc(-c3ccc(F)cc3)n3c2CCC3)cc(=O)n(C)c1=O.[Cl-] | 1.04
COc1ccccc1C1CCN(Cc2c(C)[nH]c3ccccc23)CC1 | -64.4
CC(=O)c1ccc(C(=O)Nc2nnc(-c3ccc(Cl)cc3)o2)cc1 | 4.1
CCCC(=O)Nc1ccc(C(=O)N/N=C/c2cccnc2)cc1 | -8.24
CCOC(=O)N1CCN(c2c(N3CCN(c4cccc(C(F)(F)F)c4)CC3)c(=O)c2=O)CC1 | -46.4
CCCN1CCN(C(=O)c2nn(-c3ccc(OC)cc3)c(=O)c3c2c2ccccc2n3C)CC1 | -3.71
COc1ccc(CCC(=O)NCc2cn3ccccc3n2)cc1 | -2.46
O=C(NCCc1c[nH]c2ccccc12)/C(=C/c1cccnc1)NC(=O)c1cccs1 | -19.1
N#CC1=C(SCC(=O)c2cc3ccccc3oc2=O)NC(=O)C(C#N)C12CCCC2 (centres unmarked) | -54.5

SMILES | hERG current change (%, negative = inhibition) at 10uM [%]
Cc1ccc(-c2ccc(=O)n(Cc3c(F)cccc3Cl)n2)cc1 | 9.18
O=C(/C=C/c1ccccc1)N1CCOCC1 | 13.9
CCOC(=O)CC(=O)CSc1nc2nc(C)cc(C)n2n1 | 8.34
CC1CC(C)CN(C(=O)CCCn2c(=S)[nH]c3ccccc3c2=O)C1 (centres unmarked) | -3.01
COC(=O)C1=C(C(=O)OC)SC2(S1)C(C(=O)OC)=C(C(=O)OC)SC1=C2c2cc(C)cc(C)c2NC1(C)C | 26.1
Cc1cc(C)cc(NC(=O)[C@@H](NC(=O)c2ccco2)C(C)C)c1 | 5.62
O=C(CN1CCC(c2nc3ccccc3s2)CC1)NCc1ccccc1 | -67.5
CC(C)n1c(=O)c(C=Nc2ccc(F)cc2)c(O)n(Cc2ccco2)c1=O | -19.7
O=C1c2ccccc2NC2(CCCC2)N1N=C1CCCC1 | -12.2
COc1ccc(CNC2CCCc3ccccc32)cc1OC.O=C(O)C(=O)O (centres unmarked) | -25.3
CCOC(=O)c1cnn(-c2ccc(C)cc2)c1N | -1.1
O=C(CNC(=O)c1ccccc1)OCc1ccc([N+](=O)[O-])cc1 | -33.9
O=C(CN1CCC(c2nc3ccccc3s2)CC1)N1CCCCC1 | -33.5
COc1cc(NC(=O)C(C)Oc2ccccc2)cc(OC)c1 (centres unmarked) | -2.9
CN(C)CCCN(C(=O)c1ccc(S(=O)(=O)N2CCCC2)cc1)c1nc2c(F)cc(F)cc2s1.Cl | -44.3
O=C(CSc1nnc(-c2ccccc2O)n1Cc1ccccc1)NNC(=O)c1ccccc1O | 0.52
O=C(COc1ccc(-c2nnco2)cc1)Nc1c(F)cccc1F | 0.851
COc1cc2c(cc1OC)C(C)N(C(=O)C(NC(=O)c1ccccc1)C(C)C)CC2 (centres unmarked) | 7.1
CC(=O)c1csc(CS(=O)(=O)c2ccccn2)n1 | 5.4
Cc1cc(=O)oc2cc(OCC(=O)OCC(=O)NC3CC3)ccc12 | 16.4
COc1ccc([N+](=O)[O-])cc1NC(=O)C(C)OC(=O)C1CC(=O)N(Cc2ccco2)C1 (centres unmarked) | -57.4
CCn1c(SCC(=O)NCc2ccc3c(c2)OCO3)nnc1-c1cccs1 | -23.1
Cc1ccc(S(=O)(=O)Nc2cc(C)on2)cc1 | 15.4
